High-throughput results: PubChem BioAssay, National Center for Advancing Translational Sciences (NCATS)
KB-3-1 tox – qHTS assay for MDR1-selective chemotherapeutics: Primary screen using the parental adenocarcinoma cell KB-3-1; KB-3-1 viability, CellTiter-Glo ATP luminescence, 72 h; Potency, µM (series often up to 46.1 µM), usual class: cytotoxic; hit rate 1.4% among 400,000; AID 1347075, 2019; note: % is set by controls: 0 for no effect and ±100 for the full control effect; nearly all actives have a fitted effect of over 60% in size
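Viability of parental KB-3-1 cells, measured by CellTiter-Glo luminescence, followed a 72 h incubation at 37 °C with pinned compounds in phenol-red-free DMEM containing 10% FBS.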
HT1080 IDH1KD tx – qHTS for induction of synthetic lethality in tumor cells producing 2HG: qHTS for the HT-1080-IDH1KD cell line | Potency, µM (top dose mostly 46.1 µM), without a hit: at the top dose activity, negative = toxicity, most hits filed as cytotoxic | hit rate 2% among 360,000 | HT-1080 IDH1 knockdown viability, ATP luminescence, 48 h;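 note: 0% = DMSO wells and -100% = cell-free medium wells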
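% activity derives from luminescence (CellTiter-Glo), normalised to DMSO and no-cell wells. HT-1080-IDH1KD cells, 750/well, had 48 h compound exposure at 37 °C.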
HT1080-NT tox – qHTS for induction of synthetic lethality in tumor cells producing 2HG: qHTS for the HT-1080-NT fibrosarcoma cell line | HT-1080-NT fibrosarcoma viability, CellTiter-Glo ATP luminescence, 48 h | Potency, µM (series often up to 46.1 µM), without a hit: at the top dose activity, negative = less viability, hits mostly cytotoxic | hit rate 1.6% among 360,000;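 note: NT is the 2HG producing partner of a matched IDH1 knockdown line; 0% = DMSO-treated cells and -100% = media-only wells without cells; nearly all actives have a fitted effect of over 55% in size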
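HT-1080-NT; 750 cells/well; 5% FBS RPMI; 48 h compound, 37 degrees C; CellTiter-Glo luminescence; curve fitting and curve-class assignment.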
ATXN2 expr inh – Primary qHTS for Inhibitors of ATXN expression | HEK-293 ATXN2-luciferase reporter, luminescence, 24 h | Potency, µM (highest dose often 57 µM), for the others: top-dose activity change, negative = inhibition, most hits filed as inhibitors | hit rate 0.72% among 360,000 | AID 1745845, 2022; note: % is set by controls: 0 for no effect and ±100 for the full control effect; nearly all actives have a fitted effect of over 55% in size
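qHTS (up to 57 uM final) was run with 24 h compound exposure of reporter cells at 37 °C. Each well was multiplexed: SteadyGlo luminescence measured ATXN2-luciferase expression after a fluorogenic Gly-Phe-AFC viability readout (25 uM final).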
KB-V1 cytotox – qHTS assay for MDR1-selective chemotherapeutics: Primary screen using the drug-selected MDR subline cells KB-V1 | KB-V1 MDR cells viability, CellTiter-Glo, 72 h | Potency, µM (top dose mostly 46.1 µM), most hits filed as cytotoxic | hit rate 3.4% among 400,000 | AID 1347076, 2019; note: % is set by controls: 0 for no effect and ±100 for the full control effect; nearly all actives have a fitted effect of over 60% in size
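Compound-treated KB-V1 multidrug-resistant cells, 72 h, 37 degrees C; viability by CellTiter-Glo. Fitted qHTS curves give the values.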
ATXN viability – Viability Counterscreen for Primary qHTS for Inhibitors of ATXN expression; S2 cells (HEK-293 line with an ATXN2-luciferase reporter) viability, CellTiter-Fluor protease fluorescence, 24 h; Potency, µM (titrated, usually from 56.7 µM), most hits filed as cytotoxic; hit rate 0.49% among 400,000; AID 651635, 2014; note: nearly all actives have a fitted effect of over 40% in size
The depositor's hits bear a star; i = inactive; u = inconclusive; x = no result shown. In the library only some 6.2% were active in any assay of this set; here they are far more common. Calls come from the whole dose curve; as a rule, active = well fitted curve in the direction sought with a large enough effect; inconclusive = small, poorly fitted or top-dose-only effect, or another doubt; inactive = no such curve, though single readings can be large; an effect the other way counts as inactive or inconclusive. Potency is the fitted concentration of half-maximal effect.

SMILES	KB-3-1 tox	HT1080 IDH1KD tx	HT1080-NT tox	ATXN2 expr inh	KB-V1 cytotox	ATXN viability
Oc1cc(Nc2cccnc2)cc2cccnc12	21µM*	x	x	u	i	u
Cc1cccc(C)c1OCC(=O)Nc1nnc(C2CCCO2)s1 (stereo not drawn)	i	-1%	-3%	1%	18µM*	i
Cn1cccc1/C=C1\CC(C(C)(C)C)C/C(=C\c2cccn2C)C1=O (stereo not drawn)	u	-3%	5%	-13%	4.1µM*	i
Cc1ccc(C2=NOC(=O)/C2=C\C=C\c2ccccc2)cc1	u	13µM*	9.2µM*	u	u	u
Cn1c(=O)cc(OCCCC(=O)NC2CCCC2)c2ccccc21	i	-27%	u	110%	15µM*	i
CC1CN(CCCCOc2ccc(Cl)c3ccccc23)CC(C)O1 (stereo not drawn)	i	u	21µM*	-33%	i	i
O=C(/C=C/c1ccco1)N1CCN(c2ccccc2)CC1	i	-5%	7%	57%	i	i
O=C(N/N=C/c1cn(-c2cccs2)nc1-c1ccccc1)c1ccccc1O	i	21µM*	u	0%	u	u
CCN1CCC(CNCc2cn(-c3ccc(OC)cc3)nc2-c2ccccc2Cl)C1 (stereo not drawn)	u	u	16µM*	-36%	i	u
COc1ccc2c(c1)[nH]c1c(=O)n(Cc3ccco3)cnc12	u	u	u	4%	15µM*	u
COc1ccc(NC(=O)c2ccco2)cc1NC(=O)c1ccc(OC(C)C)cc1	i	x	x	9%	i	u
O=C(c1c[nH]c2ccccc12)C(Cl)c1ccccc1 (stereo not drawn)	i	u	-29%	x	u	u
Cc1ccc(N=Cc2c(C)[nH]n(-c3ccccc3)c2=O)nc1	i	-15%	-9%	7%	i	i
Cc1nn(-c2ccccc2)c(C)c1/C=N/NC(=O)c1ccccc1O	i	-2%	1%	13%	i	i
COC(=O)C(C)N1C(=O)S/C(=C/c2cc(C)n(C(C)C)c2C)C1=O (stereo not drawn)	u	-4%	1%	4%	4.1µM*	i
COc1c(C)cc(C(O)c2ncc(-c3ccccc3C)[nH]2)cc1C (stereo not drawn)	i	-23%	-30%	1%	i	i
COc1ccccc1CNC(=O)c1cnn(-c2ccc(F)cc2F)c1C1CCN(C(=O)OC(C)(C)C)CC1	i	x	x	x	i	x
CCc1ccccc1NC(=O)c1ccc2c(c1)N(Cc1cccc(Cl)c1)C(=O)c1ccccc1S2(=O)=O	i	x	x	7%	i	i
O=C(CN1C(=O)/C(=C\c2ccc(F)cc2)Oc2ccccc21)N1CCN(c2ccccn2)CC1	i	1%	4%	-17%	7.3µM*	i
Clc1ccc(C[n+]2cc(-c3ccccc3)n3c2CCC3)cc1Cl	u	u	u	-1%	i	i
Cc1ccc(C)c(NC(=O)C(OC(=O)c2ccc(CO)cc2)c2ccccc2)c1 (stereo not drawn)	i	-9%	-14%	11%	i	i
COc1cccc(N=Nc2ccc(O)c3ncccc23)c1	4.6µM*	u	u	u	i	16µM*
CCCCc1ccc(NC(=O)Nc2cnccn2)cc1	12µM*	u	u	26%	u	i
CCOc1ccccc1CNCc1cccn1-c1nnc(N2CCN(c3ccccc3)CC2)s1	u	x	x	18µM*	u	u
O=C(CCl)N(c1ccccc1)C1CCCCC1	i	3.3µM*	5.2µM*	u	u	u
SMILES	KB-3-1 tox	HT1080 IDH1KD tx	HT1080-NT tox	ATXN2 expr inh	KB-V1 cytotox	ATXN viability
CCOc1cccc(/C=N/Nc2ccc(S(=O)(=O)N(CC)CC)cn2)c1O	i	2.6µM*	u	u	u	u
COC(=O)c1cnc(Oc2ccc(NC(=O)NC(=O)c3c(F)cccc3F)cc2)cc1C(F)(F)F	i	1%	6%	19%	i	i
COc1cccc(-c2cc(C(=O)NCCc3ccc(OC)c(OC)c3)no2)c1	i	x	x	-5%	i	i
CCOc1ccc(C(=O)CC(=O)C(=O)NCCc2ccc(OC)c(OC)c2)cc1	i	-7%	-4%	4%	7.3µM*	i
CCCCn1c(SCC(=O)Nc2nnc(CC)s2)nc2c1c(=O)n(C)c(=O)n2C	i	2.8µM*	u	0%	21µM*	i
CCN(CC)CC(O)Cn1c2ccccc2c2ccccc21 (stereo not drawn)	i	-17%	-22%	-21%	i	i
COCCNC(=O)CN1C(=O)c2cccnc2Sc2ccccc21	i	x	x	7%	i	i
COc1ccccc1NC(=O)CSc1nc2c(oc3ccccc32)c(=O)n1-c1ccc(C)cc1	i	x	x	0%	u	i
COC(=O)C=CC(=O)OC	x	x	x	12%	x	x
Cc1nn(C(=O)c2ccccc2)c(C)c1Sc1ccc(Cl)cc1	u	x	x	25µM*	7.3µM*	28µM*
O=C(c1ccc(Cl)c(S(=O)(=O)NCc2ccccc2)c1)N1CCN(c2ccccn2)CC1	i	u	u	-19%	4.1µM*	u
Cc1ccc(NC(=O)c2ccccc2NS(=O)(=O)c2ccc(F)cc2)cc1S(=O)(=O)N1CCCCC1	u	u	u	u	u	i
CN(C)c1ccc(NC(=O)CSc2nc3ccccc3c(=O)n2C2CCCCC2)cc1	i	0%	-1%	4%	i	i
Cc1ccc2nc(COc3ccccc3NC(=O)c3ccccc3F)cc(=O)n2c1	i	x	x	x	i	x
Cc1ccc(S(=O)(=O)N[C@@H](CC(C)C)C(=O)NCc2ccco2)cc1	i	9%	3%	-2%	15µM*	i
